Compound activity as filed in PubChem BioAssay.
Shiga inhibitor – Shiga toxin inhibition; Vero cells, Shiga toxin protein synthesis inhibition reporter; inhibition, % at 38.7 µM; 9.2% of 290,000 active; in the data active = inhibition mostly above about 28%, no sharp cut-off; inactive = mostly below about 43%; also: 0% is about no effect
NS1 inh – inhibitors of influenza NS1 protein function | Potency, µM (titrated, usually from 46.1 µM), for inactives: at the highest dose activity, positive = more growth | 0.4% of 270,000 active | AID 2326; calls by dose curve; also: potency is read from the fitted curve at half-maximal effect; actives are rising curves; nearly all actives have a fitted effect of over 50% in size
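OD600 was taken as the measure of yeast growth restored by compound in an NS1-expressing S. cerevisiae strain. Cells had been washed out of glucose medium and diluted 1:100 into galactose -URA medium, pH 6.0.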
AmpC no deterg – AmpC beta-lactamase inhibition without detergent; 0.52% of 330,000 active; AID 485341; AmpC nitrocefin hydrolysis, absorbance 480 nm, 0.0001% Triton; P00811; Potency, µM (doses to about 57.1 µM), inactives show at the top dose activity change, negative = inhibition, hits mostly inhibitors;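 also: potency is read from the fitted curve at half-maximal effect; plate controls were no compound for no effect and no enzyme for full effect; nearly all actives have a fitted effect of over 20% in size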
Target sequence (P00811 whole entry, looked up): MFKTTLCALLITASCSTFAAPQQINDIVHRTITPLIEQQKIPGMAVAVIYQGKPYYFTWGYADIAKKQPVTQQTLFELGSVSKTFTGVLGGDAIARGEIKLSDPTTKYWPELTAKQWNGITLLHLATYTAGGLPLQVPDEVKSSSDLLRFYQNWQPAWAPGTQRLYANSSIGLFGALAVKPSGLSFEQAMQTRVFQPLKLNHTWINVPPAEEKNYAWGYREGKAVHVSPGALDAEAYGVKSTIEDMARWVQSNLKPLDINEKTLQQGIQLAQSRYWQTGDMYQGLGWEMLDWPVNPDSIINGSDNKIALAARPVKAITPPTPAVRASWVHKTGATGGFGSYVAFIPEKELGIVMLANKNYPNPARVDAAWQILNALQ
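AmpC (5.3 nM in the dispensed reagent) in 20 mM phosphate pH 7.0 with 0.01% (detergent screen) or 0.0001% Triton X-100 was preincubated with compounds for 15 min at room temperature. Nitrocefin was then added from an 800 uM solution, and hydrolysis was followed at 480 nm.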
CHX counter – counter-screen for Shiga toxin inhibitors: cycloheximide protein synthesis inhibition; 12% of 300,000 active; cell reporter, cycloheximide protein synthesis inhibition counterscreen; AID 2314; max response, %; in the data active = max response mostly above about 13%, no sharp cut-off; inactive = mostly below about 14%; also: read at 38.3 µM for the half of the compounds with a filed dose; 0% is about no effect
AmpC detergent – inhibitors of E. coli AmpC beta-lactamase with detergent; 0.041% of 370,000 active; AID 485294; AmpC hydrolysis of nitrocefin, absorbance 480 nm, 0.01% Triton; P00811; Potency, µM (top dose mostly 114 µM), inactives show at the top dose activity change, negative = inhibition, actives largely listed as inhibitors;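 also: potency is read from the fitted curve at half-maximal effect; 0% = no-compound wells and -100% = no-enzyme wells; nearly all actives have a fitted effect of over 25% in size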
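AmpC (5.3 nM in the dispensed reagent) in 20 mM phosphate pH 7.0 with 0.01% (detergent screen) or 0.0001% Triton X-100 was preincubated with compounds for 15 min at room temperature. Nitrocefin was then added from an 800 uM solution, and hydrolysis was followed at 480 nm.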
* marks the source's active call; other numbers are inactive results; ? = inconclusive; · = no result given. The full list was thinned out, with hits kept by preference. Unless noted, calls follow the shape of the dose curve; as a rule, active = well fitted curve in the direction sought with a large enough effect; inconclusive = small, poorly fitted or top-dose-only effect, or another doubt; inactive = no such curve, though single readings can be large; an effect the other way counts as inactive or inconclusive.

SMILES | Shiga inhibitor | NS1 inh | AmpC no deterg | CHX counter | AmpC detergent
COc1cc(NC(=O)c2cc3cc4ccc(OC)c(Cl)c4nc3s2)cc(OC)c1 | · | · | · | · | 22%
O=C(N/N=C/c1ccc(-c2cccc(C(F)(F)F)c2)o1)c1ccccc1O | -10 | -2% | -32% | -2 | -2%
CCOc1ccccc1NC(=O)c1ccc(NC(=O)c2ccco2)cc1 | 51 | -5% | -13% | 13* | -1%
CCOCCCNC(=O)CCN1C(=O)c2ccccc2Sc2ncccc21 | -2 | 4% | -5% | -2 | -8%
COc1cc(N=c2ssnc2Cl)cc(OC)c1OC | -8 | -142% | -34% | -2 | ?
CC(=O)c1ccc(NC(=O)CSc2nnc(-c3ccoc3C)n2Cc2ccccc2)cc1 | 31* | 2% | 25% | 24* | -3%
CC(=O)N1CCc2cc(NC(=O)c3ccc(C)cc3)ccc21 | 47* | -10% | -1% | 34* | 0%
CC(=O)Nc1c(C(=O)O)oc2ccc(Cl)cc12 | -10 | 5% | -12% | -1 | 3%
Cc1onc(-c2ccccc2)c1C(=O)N/N=C/c1cc2c(cc1Cl)OCO2 | 10 | -7% | ? | -1 | -1%
C=CCN=C1N[C@@H](c2ccc(Br)cc2)C(C(=O)OC)=C(C)N1Cc1ccccc1 | 8 | 4% | 77% | -6 | ?
Cn1c(SCc2nc3ccccc3s2)nnc1-c1cccs1 | 66* | -28% | -18% | 60* | -9%
O=C(NC(=S)NCCc1ccccn1)c1ccccc1 | 95* | · | -12% | 58* | 3%
O=C(Nc1nnc(-c2ccccc2)o1)Nc1ccccc1Cl | 17 | -34% | 3% | 15* | ?
O=C(NCC(c1cccs1)S(=O)(=O)c1cccs1)c1ccc(C(F)(F)F)cc1 (stereo not drawn) | · | · | · | · | 1%
O=C(COC(=O)c1ccc(-c2cnc3ccccc3n2)cc1)c1ccccc1 | 10 | 7% | -21% | 11 | ?
COc1ccc(OC)c(NS(=O)(=O)c2ccc3c(c2)CCCN3C(=O)C2CCC2)c1 | · | · | · | · | 0%
O=C(Nc1cccnc1)c1cc(Br)c(Br)s1 | · | · | -24% | · | -9%
C=CCNc1ncnc2c1[nH]c1ccc(C)cc12 | 79* | -13% | 13µM* | 43* | ?
CCN(c1ccccc1)S(=O)(=O)c1cc(NC(=O)Nc2ccccc2C#N)ccc1Cl | -1 | 4% | 8.9µM* | -5 | ?
CC(C)(C)c1ccc(C(=O)c2c[nH]c(C(=O)NCC3CCCO3)c2)cc1 (stereo not drawn) | 22 | 12% | 29% | 22* | -3%
CCCCn1c(N)c(N(CC(C)C)C(=O)C2CC(=O)N(Cc3ccccc3)C2)c(=O)[nH]c1=O (stereo not drawn) | · | · | -3% | · | -13%
COc1ccc(-n2cc(C(=O)c3ccc4ccccc4c3O)cn2)cc1 | 4 | -1% | -45% | 18 | -5%
CC1CCC2(CC1)NC(=O)N(NC(=O)C1CCN(C(=O)c3ccc(Cl)cc3)CC1)C2=O (stereo not drawn) | · | · | 2% | · | 1%
CC(=O)NC1=NN(C(C)=O)C(C)(c2cccs2)S1 (stereo not drawn) | -5 | 4% | -15% | -1 | -2%
CCOC(=O)c1c(NC(=O)CCN2C(=O)c3ccccc3C2=O)sc(C(=O)OC(C)C)c1C | 4 | 19% | -17% | 1 | -14%
SMILES | Shiga inhibitor | NS1 inh | AmpC no deterg | CHX counter | AmpC detergent
Nc1ccc(C(=O)OCC(=O)N2CCc3ccccc3C2)cc1[N+](=O)[O-] | 57* | -21% | -21% | 38* | -3%
Cc1ccc(S(=O)(=O)NCc2cn3c(C)csc3n2)cc1 | -17 | -7% | -20% | -4 | -14%
Cc1ccnc(NC(=O)c2cccc3ccccc23)c1 | 77* | -55% | -11% | 49* | 4%
CC(Oc1ccccc1F)C(=O)N1CCC(c2nc3ccccc3o2)CC1 (stereo not drawn) | · | · | · | · | 1%
Cc1cc(C)n(-c2cc(C(=O)O)cc(C(=O)O)c2)n1 | -21 | 3% | -18% | -2 | -9%
C[n+]1ccccc1/C=C/c1ccc2ncccc2c1 | 40* | -2% | -25% | 27* | -19%
COc1ccc(N2CCN(S(=O)(=O)CCNC(=O)COc3ccccc3F)CC2)cc1 | · | · | · | · | 2%
COc1ccc(-c2noc(CN(C)C(=O)c3ccoc3C)n2)cc1 | 25 | -5% | 19% | 24* | -3%
Cc1ccc(Nc2ccc([N+](=O)[O-])cn2)cc1Cl | 46* | -23% | -37% | 27* | -1%
O=S(=O)(Nc1ccc(-c2nc3cccnc3s2)cc1)c1ccccc1F | 92* | 8% | -37% | 50* | 2%
COc1ccccc1C1=NC(c2ccc(C)cc2)N=C1C (stereo not drawn) | 131* | · | -13% | 39* | ?
CCOc1ccc(-c2nc(C#N)c(NCc3ccco3)o2)cc1 | 46* | · | -14% | 23* | ?
